Source: PubChem BioAssay
This excerpt belongs to a sample that is enriched for hits.
Dicer processing = blocks human Dicer maturation of pre-miR-21. Q9UPY3. cat-ELCCA pre-miR-21 Dicer processing, chemiluminescence; stronger effect = higher value. z-score at 25 µM. actives 6% (n = 47,000); in the data active means z-score above about 3, passing the limit was not always enough;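 further: plate controls were vehicle for no effect and no enzyme for full effect; higher signal means more uncleaved substrate so more Dicer inhibition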
Active calls of the source: *.

Screening CC(C1CC1)N(Cc1ccccc1)C(=O)CCC(=O)O (configuration not stated) returned Dicer processing 0.7.
`Cc1cc(N=CN(C)C)c2ccccc2n1` gave Dicer processing -1.68.
Cc1nc2ccc(C(F)(F)F)cc2nc1C was read as Dicer processing 3.54*.
COC(=O)C1=C(C)NC2=C(C(=O)CC(c3ccc(OC)cc3)C2)C1c1ccc(OC)c(OC)c1 (configuration not stated) was read as Dicer processing 2.1.
For COc1cc(C2NC(C(=O)O)CS2)ccc1OCc1ccc(C)cc1 (configuration not stated) the results were Dicer processing -0.93.
Cc1cc(=O)oc2cc(NS(=O)(=O)c3ccc(F)cc3)ccc12 was read as Dicer processing 0.84.
N#CC1=C(SCc2ccccc2)NC(=O)CC1c1ccc(Cl)cc1 (configuration not stated) was read as Dicer processing 0.4.
Screening COC(=O)C1CCC(C)(C(=O)O)C1(C)C (configuration not stated) returned Dicer processing 0.99.
Screening Clc1ccc(C2=NN3C(C2)c2ccccc2OC3c2ccncc2)cc1 (configuration not stated) returned Dicer processing 5.97*.
For CCc1ccc(S(=O)(=O)Nc2ccc3oc(=O)sc3c2)cc1 the results were Dicer processing 7.88*.
`COc1ccc(-c2noc(-c3ccc(OC)cc3)n2)cc1` gave Dicer processing 1.29.
Screening Oc1ccccc1C1=Nc2ccccc2N=C(C(F)(F)F)C1 returned Dicer processing 2.56.
For OC(CN1CCCC1)Cn1c2ccc(Cl)cc2c2cc(Cl)ccc21 (configuration not stated) the results were Dicer processing 0.68.
CCOC(=O)COc1c(C(=O)OCC)sc2c1c(=O)n(-c1ccccc1)c(=S)n2-c1ccccc1 was read as Dicer processing -0.91.
Cc1ccc(-c2nc(NCCCN(C)C)c3ccccc3n2)cc1 was read as Dicer processing 7.78.
COc1ccc(N(C2C=CS(=O)(=O)C2)S(=O)(=O)c2ccc(Cl)cc2)cc1 (configuration not stated) was read as Dicer processing -1.01.
O=C1CSC(=S)N1CCc1ccc(Cl)cc1 was read as Dicer processing -1.23.
For Fc1ccc(NCc2ccc3c(c2)OCO3)cc1 the results were Dicer processing 323.
COc1ccc(OC)c(S(=O)(=O)Nc2cc(Cl)c3oc(=O)sc3c2)c1 was read as Dicer processing -0.17.
For COc1ccc(C2=CC(c3ccccc3Cl)n3nc(CCCO)nc3N2)cc1 (configuration not stated) the results were Dicer processing 2.26.
`COc1ccc2c3c(cccc13)C(=O)CC2` gave Dicer processing 4.17*.
Nc1c(NCc2ccccc2)c(=O)c1=O was read as Dicer processing 3.34*.
For Cc1cc(C)nc(N2CCC(NC3CC(=O)N(c4ccc(F)cc4)C3=O)CC2)n1 (configuration not stated) the results were Dicer processing 0.35.
COc1ccc(OCCSc2nc3ccccc3n2CC(=O)O)cc1 was read as Dicer processing 0.55.
`NN1CC(=O)N(c2cccc(C(F)(F)F)c2)CC1=O` gave Dicer processing 1.21.
`N/C(CS(=O)(=O)Cc1ccco1)=N\OC(=O)c1ccc(Cl)cc1` gave Dicer processing 4.82*.
Screening CCCCCCn1cnc2c1c(=O)[nH]c(=O)n2C returned Dicer processing 2.22.
For NC(=O)N/N=C1\CCOc2ccc3ccccc3c21 the results were Dicer processing -0.43.
For CCOc1ccc(N2CCCn3c2nc2c3c(=O)n(CC(=O)O)c(=O)n2C)cc1 the results were Dicer processing 0.38.
Screening CCOC(=O)CCCCCN1C(=O)S/C(=C/c2ccc(OC)cc2)C1=S returned Dicer processing 0.37.
`COc1ccc(OCc2nc(-c3cccs3)no2)cc1` gave Dicer processing 0.06.
`COc1ccc(NS(=O)(=O)c2ccc(N)cc2)cc1` gave Dicer processing 0.5.
`CC(C)CC1CC(C)(c2csc(Nc3ccccc3)n2)OC1=O` (configuration not stated) gave Dicer processing -0.72.
`O=C(COC(=O)c1ccc(F)c(Cl)c1)c1ccc(Cl)cc1` gave Dicer processing 0.91.
For COc1ccc(CN2CCN(Cc3cc(Br)ccc3O)CC2)c(OC)c1 the results were Dicer processing 4.53*.
Screening Clc1ccc(CN2CCN(C3CCCC3)CC2)cc1 returned Dicer processing 1.06.
O=C(NNC1=Nc2ccccc2SC1)c1cccs1 was read as Dicer processing -1.24.
`COc1cc(C=Nc2ccc(C)c(NC(C)=O)c2)cc(OC)c1OC` gave Dicer processing -1.61.
Cc1cc(C)n2c(SCc3ccc(Br)cc3)nnc2n1 was read as Dicer processing 1.29.
O=c1[nH]nc(SCCS(=O)(=O)c2ccc(F)cc2)n1Cc1ccco1 was read as Dicer processing -0.67.
CSc1nc(C)nc(N/C=C2\C(=O)c3ccccc3N(C)S2(=O)=O)n1 was read as Dicer processing -0.05.
Screening CC(C)OC(=O)c1cnn2c(C(F)(F)F)cc(-c3ccc(F)cc3)nc12 returned Dicer processing 4.7*.
For COc1ccc(C(=O)Cc2c(O)c3ccccc3oc2=O)cc1 the results were Dicer processing -0.04.
For O=C1Nc2ccccc2C1(O)C(F)(F)F (configuration not stated) the results were Dicer processing -0.46.
Screening CCOC(=O)c1sc(NC(=O)C2CCCO2)c(C(=O)OCC)c1C (configuration not stated) returned Dicer processing -0.87.
For O=C(CC1(O)C(=O)N(Cc2cccc(F)c2)c2ccccc21)c1ccccn1 (configuration not stated) the results were Dicer processing 2.11.
Screening CC(C)OC(=O)CSc1n[nH]c(=O)[nH]c1=O returned Dicer processing 4.31.
Screening Cn1c(-c2ccccc2)cnc1NCc1cc(Cl)ccc1O returned Dicer processing 1.53.
`Cc1ccc(C(=O)Nc2ccccc2)c(C)n1` gave Dicer processing -2.
`Cc1ccc(N2C(=O)c3oc4ccccc4c(=O)c3C2c2ccc(O)cc2)nc1` (configuration not stated) gave Dicer processing 4.36*.
For CCOc1ccc(/C(O)=C2\C(=O)C(=O)N(c3nnc(C)s3)C2c2ccc(OC)c(OC)c2)cc1 (configuration not stated) the results were Dicer processing 2.32.
O=C(COc1ccc(Cl)cc1)N(Cc1cccs1)C1CCS(=O)(=O)C1 (configuration not stated) was read as Dicer processing 0.47.
`Cc1ccccc1OC1CCS(=O)(=O)C1` (configuration not stated) gave Dicer processing 1.02.
Cc1ccc(C)c(-c2csc(N)n2)c1 was read as Dicer processing 3.56*.
`Cc1nn2c3c(cnc2c1-c1ccc(F)cc1)C(=O)CC(c1ccc(F)cc1)C3` (configuration not stated) gave Dicer processing 0.07.
`CCCc1c(NC(=O)Nc2ccc(F)cc2)cnn1-c1ccccc1` gave Dicer processing -1.48.
Screening Cc1cc2nc(NC3=NCN(Cc4cccnc4)CN3)nc(C)c2cc1C returned Dicer processing 1.51.
`COc1ccc(C2CC(=O)c3cnc(N4CCc5ccccc5C4)nc3C2)cc1OC` (configuration not stated) gave Dicer processing -0.95.
`COc1ccc2[nH]c(C)c(CN3CCCC3)c(=O)c2c1` gave Dicer processing 0.96.
Screening C/C(O)=C(\N=O)C(=O)Nc1ccccc1 returned Dicer processing -0.95.
`COC(=O)c1cc(=O)n(-c2ccccc2C(F)(F)F)[nH]1` gave Dicer processing 3.23*.
